KB-V1 MDR tox = qHTS assay for MDR1-selective chemotherapeutics: Primary screen using the drug-selected MDR subline cells KB-V1; KB-V1 MDR cells viability, CellTiter-Glo, 72 h; AID 1347076, 2019; 400,000 compounds, 3.4% hits; Potency, µM (top dose mostly 46.1 µM), actives largely listed as cytotoxic; also: % is scaled to controls: 0 for no effect and ±100 for the full control effect; nearly all actives have a fitted effect of over 60% in size
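Cells of the MDR subline KB-V1 are plated, dosed with compound at multiple concentrations, and incubated 72 h at 37 degrees C; CellTiter-Glo is then added and luminescence read after 10 min.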
ELG1 repair inh = qHTS screen for small molecules that inhibit ELG1-dependent DNA repair in human embryonic kidney (HEK293T) cells expressing luciferase-tagged ELG1. Potency, µM (titrated, usually from 46.1 µM), without a hit: top-dose activity change, negative = inhibition, most hits filed as inhibitors. AID 504467, 2011. HEK293T ELG1-luciferase reporter, luminescence, 16 h; DNA damage induced by 5-fluorouridine. 330,000 compounds, 2.3% hits; also: % is scaled to controls: 0 for no effect and ±100 for the full control effect; nearly all actives have a fitted effect of over 55% in size
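Cells (2,000 per well) received 5-fluorouridine plus test compound or DMSO and were incubated 16 hr at 37 °C, 5% CO2. Luciferase activity was read by luminescence 30 min after ONE-Glo addition; signal suppression marked inhibition of damage-induced ELG1 function.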
MCF10A rereplic = A quantitative high throughput screen for small molecules that induce DNA re-replication in MCF 10a normal breast cells; MCF 10A DNA re-replication, Hoechst nuclear intensity, 48 h; Potency, µM (titrated, usually from 46.1 µM), for the others: at the highest dose activity, positive = re-replication, most hits filed as activators; 350,000 compounds, 2.9% hits; also: % of control where 0% means no effect; nearly all actives have a fitted effect of over 50% in size
SW480 rereplic = A quantitative high throughput screen for small molecules that induce DNA re-replication in SW480 colon adenocarcinoma cells; SW480 DNA re-replication, Hoechst DNA content imaging, 48 h; Potency, µM (series often up to 46.1 µM), for the others: at the highest dose re-replication activation, usual class: activators; 340,000 compounds, 1.8% hits; AID 624297, 2012; also: % of control where 0% means no effect; nearly all actives have a fitted effect of over 55% in size
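Hoechst fluorescence of nuclei (405 nm excitation, 500-530 nm emission) measured by plate-scanning imager after 48 hr compound exposure at 37 C; re-replication scored as increased number of nuclei with elevated intensity.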
KB-3-1 tox = qHTS assay for MDR1-selective chemotherapeutics: Primary screen using the parental adenocarcinoma cell KB-3-1 | KB-3-1 viability, CellTiter-Glo ATP luminescence, 72 h | Potency, µM (titrated, usually from 46.1 µM), most hits filed as cytotoxic | 400,000 compounds, 1.4% hits | AID 1347075, 2019; also: % is scaled to controls: 0 for no effect and ±100 for the full control effect; nearly all actives have a fitted effect of over 60% in size
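Viability of parental KB-3-1 cells, measured by CellTiter-Glo luminescence, followed a 72 h incubation at 37 °C with pinned compounds in phenol-red-free DMEM containing 10% FBS.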
* hit, by the source's call; i = inactive; ? = inconclusive; . = no result shown; [ ] = another dose, or the depositor's remark. This is a sample that favours compounds with a hit; in the whole collection about 8.1% have one here. Calls follow the shape of the dose curve; as a rule, active = well fitted curve in the direction sought with a large enough effect; inconclusive = small, poorly fitted or top-dose-only effect, or another doubt; inactive = no such curve, though single readings can be large; an effect the other way counts as inactive or inconclusive. Potency is read from the fitted curve at half-maximal effect.

SMILES	KB-V1 MDR tox	ELG1 repair inh	MCF10A rereplic	SW480 rereplic	KB-3-1 tox
CCn1nnc(NC(=O)COc2cc(C)ccc2C(C)C)n1	15µM*	0%	4%	-4%	i
Cc1nn(-c2ccccc2)c(N2CCCC2)c1/C=N/NC(=O)c1cc(-c2cccs2)nc2ccccc12	i	15µM*	2%	20%	i
COC(=O)C1(C(F)(F)F)N=C(N(C)C)OC(N(C)C)=N1	i	10%	-2%	-4%	i
Cc1cccc(NC(=S)NC(=O)/C=C/c2ccco2)c1	5.2µM*	?	?	2.1µM*	4.6µM*
Cc1ccc2nc(-c3ccccn3)[nH]c2c1	18µM*	?	-15%	0%	?
C[C@H]1CN(Cc2ccccc2)C(=O)[C@@H]1CC(=O)NCc1ccccc1	?	-2%	3%	0%	i
O=c1[nH]c2cc3c(cc2cc1CN(Cc1cccs1)Cc1nnnn1Cc1ccco1)OCCO3	i	?	?	?	i
COc1c(C)cc(Br)cc1C(=O)Nc1ccccc1N1CCN(C(=O)c2ccccc2)CC1	23µM*	-5%	1%	2%	?
CSc1ccc(-c2nc(CSCC(=O)NC3CC3)c(C)o2)cc1	i	25%	1%	11%	i
CCCn1nc(NC(=O)c2ccco2)c2cc3ccc(C)cc3nc21	i	?	?	13µM*	i
COc1ccc(CC(=O)Nc2oc(-c3ccccc3)c(-c3ccccc3)c2C#N)cc1OC	i	23µM*	14%	-4%	i
Oc1ccc(Cl)c(CN2CCN(c3ncc(Cc4ccccc4)cn3)CC2)c1	16µM*	.	.	.	?
CCOC(=O)C(C)Sc1cc(CS(=O)(=O)c2ccccc2)nc(-c2ccccc2)n1 (stereo not given)	21µM*	-16%	10%	1%	i
COc1ccc(NC(=O)COc2ccccc2C#N)c(S(=O)(=O)N2CCCCC2)c1	?	21µM*	-7%	-5%	i
Cc1nn(-c2nc3ccccc3n2Cc2ccccc2)c2c1C(=O)CC(C)(C)C2	21µM*	.	18%	10%	?
O=C1Nc2ccc(Br)cc2C1=C1CCCCC1	?	?	18µM*	?	i
Cc1noc(C)c1CSc1nc2ccccc2c(=O)n1-c1ccc(F)cc1F	21µM*	?	13µM*	?	7.3µM*
O=C(COc1ccccc1Cl)Nc1ccc2[nH]c(=O)[nH]c2c1	0.52µM*	-1%	0%	-7%	1.5µM*
COc1ccc(Cc2nnc(N/N=C/c3ccc(Br)cc3)[nH]c2=O)cc1OC	i	-12%	1%	1%	i
COc1cc(CC2C(=O)Nc3ccccc32)cc(C)c1O (stereo not given)	i	0%	1%	12%	i
O=C(Nc1nc2cc3c(cc2s1)OCCO3)c1ccco1	12µM*	?	?	?	?
CN1CCC(OC(=O)c2ccccc2Cl)CC1	i	-11%	-1%	15%	i
COc1ccc(C(C)=O)cc1CSc1nnc(-c2ccc(Cl)cc2)n1-c1ccccc1	15µM*	?	?	10%[9.22 µM]	?
O=S(=O)(Nc1ccc(-c2nc3cccnc3s2)cc1)c1cccs1	i	?	6.5µM*	5%	i
Cc1cc(C)cc(OCC(=O)Nc2ccccc2N2CCCCC2)c1	i	-14%	8.2µM*	?	i
SMILES	KB-V1 MDR tox	ELG1 repair inh	MCF10A rereplic	SW480 rereplic	KB-3-1 tox
CCOC(=O)c1c(-c2ccc(OC)cc2)csc1NC(=O)CSc1ncnc2sccc12	i	?	16µM*	-113%	i
CCC(C)(C)n1nnnc1CN1CCC(NC(=O)c2ccc(Br)cc2)CC1	i	?	6%	2%	i
O=C(COCc1cc(-c2ccc3c(c2)OCO3)on1)Nc1cccnc1	?	?	0%	-14%	i
Cc1c(NC(=O)c2cc(-c3ccc(F)cc3)on2)c(=O)n(-c2ccccc2)n1C	?	11%	-2%	-1%	i
CCN(CC)C(=O)COC(=O)C1CCN(S(=O)(=O)c2ccc3c(c2)OCCO3)CC1	i	24%	14%	-10%	i
O=C(NCC(=O)N1CCCCCC1)c1ccc(OC(F)F)cc1	i	?	0%	-5%	i
CSc1ccc(-c2nc(CSCC(=O)N3CCOCC3)c(C)o2)cc1	5.2µM*	?	1%	-1%	?
O=C(O)C(CO)(c1ccccc1)c1ccccc1	i	7%	12%	6%	i
c1ccc(-n2nnnc2-c2cnc(-c3ccncc3)nc2-c2cccs2)cc1	?	0%	-1%	-9%	i
O=C(COc1ccc([N+](=O)[O-])cc1)N/N=C/c1cc([N+](=O)[O-])ccc1N1CCOCC1	16µM*	18µM*	9%	-8%	i
O=C(/C(=C/O)N=Nc1ccc(Cl)cc1)c1ccncc1	i	-9%	?	?	13µM*
CCc1ccccc1Nc1nn2c(=O)c3ccc(C(=O)NCCc4ccccc4)cc3nc2s1	i	.	.	.	i
O=C(Nc1ccc(Cn2nnc3ccccc32)cc1)c1ccco1	16µM*	-21%	23%	-9%	16µM*
O=C(Cc1ccc(S(=O)(=O)N2CCOCC2)s1)Nc1ccc(N2CCOCC2)cc1	i	?	-42%	-7%	i
CC(C)(C)OC(=O)N1CCC(c2c(C(=O)NCCN3CCC(Cc4ccccc4)CC3)cnn2-c2ccccc2)CC1	?	.	.	.	i
Cc1ccccc1OCCC(=O)OCC(=O)Nc1c(F)cccc1F	i	1%	10%	-2%	i
Cc1ccc(C)c(CSc2ccc3nnc(CCNS(=O)(=O)c4ccccc4)n3n2)c1	i	.	.	.	i
O=C1c2cccc3cccc(c23)C(=O)N1c1cccnc1	i	1%	18µM*	3%	i
CCOC(=O)c1c(-c2ccccc2Cl)csc1NC(=O)CSc1nc(C)cc(=O)[nH]1	?	1%	?	23µM*	i
COC(=O)C1=CN(c2ccc(Oc3ccccc3)cc2)C(N)=C(C#N)C1c1cccc(F)c1 (stereo not given)	i	.	.	.	i

High-throughput results as filed in PubChem.
